Results filed as inconclusive are left out. A number with no mark means an inactive call. Calls of active or inactive are those of the source. Calls follow the shape of the dose curve; as a rule, active = well fitted inhibition curve with a large enough effect; inconclusive = small, poorly fitted or top-dose-only effect; inactive = no such curve, though single readings can be large or run the other way.
target: Rap guanine nucleotide exchange factor 4 (Homo sapiens) (UniProt Q8WZA2); experiment: Confirmatory qHTS for antagonist of cAMP-regulated guanine nucleotide exchange factor 4 (EPAC2) (AID 1645885); conditions: EPAC2 Rap1B-BODIPY-GDP exchange fluorescence, biochemical; series mostly up to 12.7 µM; activity change, negative = inhibition: at the top concentration; also: nearly all actives have a fitted effect of over 25% in size; also: potency is read from the fitted curve at half-maximal effect; as to activity change, negative = inhibition: % is scaled to controls: 0 for no effect and ±100 for the full control effect
Sequence (Q8WZA2 whole entry, looked up): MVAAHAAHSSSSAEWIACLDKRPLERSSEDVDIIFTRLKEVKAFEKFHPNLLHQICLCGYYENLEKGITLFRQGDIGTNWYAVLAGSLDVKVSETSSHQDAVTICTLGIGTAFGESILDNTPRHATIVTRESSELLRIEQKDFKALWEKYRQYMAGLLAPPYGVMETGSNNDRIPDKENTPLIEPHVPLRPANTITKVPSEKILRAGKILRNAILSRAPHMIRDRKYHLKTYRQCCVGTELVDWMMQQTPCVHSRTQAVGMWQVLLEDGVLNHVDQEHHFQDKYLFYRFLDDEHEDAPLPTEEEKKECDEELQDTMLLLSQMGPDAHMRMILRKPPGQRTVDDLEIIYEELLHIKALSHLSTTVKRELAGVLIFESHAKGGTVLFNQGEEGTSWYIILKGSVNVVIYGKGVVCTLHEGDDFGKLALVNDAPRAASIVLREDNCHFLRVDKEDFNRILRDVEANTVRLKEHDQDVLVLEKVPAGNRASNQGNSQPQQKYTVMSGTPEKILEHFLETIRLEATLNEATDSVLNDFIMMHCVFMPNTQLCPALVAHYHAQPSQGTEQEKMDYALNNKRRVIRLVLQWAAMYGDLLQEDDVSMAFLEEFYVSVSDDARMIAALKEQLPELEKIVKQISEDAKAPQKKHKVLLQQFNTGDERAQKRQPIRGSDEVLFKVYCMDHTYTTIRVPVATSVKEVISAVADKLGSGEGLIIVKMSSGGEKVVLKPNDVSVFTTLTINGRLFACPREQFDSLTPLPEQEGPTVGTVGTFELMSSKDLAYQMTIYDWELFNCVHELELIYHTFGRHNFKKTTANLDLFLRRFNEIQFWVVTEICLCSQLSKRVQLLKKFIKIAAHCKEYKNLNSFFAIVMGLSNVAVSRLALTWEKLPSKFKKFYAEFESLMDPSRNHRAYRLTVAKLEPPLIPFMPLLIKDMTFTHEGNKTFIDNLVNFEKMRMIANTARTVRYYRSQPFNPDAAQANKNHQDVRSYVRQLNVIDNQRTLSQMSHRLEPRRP

Going from `O=C(c1ccc(-c2nnc(Nc3cccc(Cl)c3)c3ccccc23)cc1)N1C[C@H]2C[C@H](C1)c1cccc(=O)n1C2` to `O=C(NNc1c2ccccc2nc2ccccc12)c1ccccc1O`, the “activity change, negative = inhibition” value rises from -11% [at 114 µM] to 82.2% [at 114 µM].

Compared with `O=C(Cc1ccc(Cl)cc1)N/N=C/c1ccc(O)c(O)c1`, `CCOC(=O)N(C)c1c(CC)nc2c(OCc3ccc(C(F)(F)F)cc3)cccn12` is lower in “activity change, negative = inhibition” value: 93.2% [at 114 µM] for the first, 64.6% [at 114 µM] for the second.

Compared with `CCOc1ccc(S(=O)(=O)Nc2cc(NS(=O)(=O)c3ccc(OCC)cc3)cc(C(=O)O)c2)cc1`, `Cc1ccc(S(=O)(=O)Nc2ccc(S(=O)(=O)Nc3nccs3)cc2)cc1C` is lower in “activity change, negative = inhibition” value: 109% [at 114 µM] for the first, 32.8% [at 114 µM] for the second.

For `C/C=C/c1cc(OC)c2c(c1)[C@H](C)[C@@H](c1ccc(O)c(OC)c1)O2`, the “activity change, negative = inhibition” value was 40.6% [at 114 µM].

`CC1=C(C(=O)OC(C)C)C(c2ccc(C)o2)C(C(=O)OC(C)C)=C(C)N1` was tested, and the Potency was 30.1 µM (active).

Going from `C[C@H](c1ccccc1)N1C[C@H](COCc2ccccc2)Oc2cc(N3CC[C@@H](O)C3)ccc2S1(=O)=O` to `O=C(N[C@H](Cc1ccc(Cl)cc1)C(=O)O)OCC1c2ccccc2-c2ccccc21`, the “activity change, negative = inhibition” value falls from -9.74% to -17.4%.

Going from `Cc1csc2c(=O)sc(NC(=O)c3cccs3)nc12` to `NS(=O)(=O)c1ccc(NC(=O)c2cccc(N3C(=O)c4ccccc4C3=O)c2)cc1`, the “activity change, negative = inhibition” value falls from 25.4% to -9.49%.

With `CCOc1cc(/C=C/c2cc(C(=O)O)c3ccccc3n2)ccc1OC` the “activity change, negative = inhibition” value was -6.68%.

`O=C(CSc1nc(-c2cccs2)nc2cc(=O)[nH]n12)Nc1cccc(C(F)(F)F)c1` was tested, and the outcome was “inactive [at 12.7 µM]”.

target: Rap guanine nucleotide exchange factor 3 (Homo sapiens) (UniProt O95398); experiment: Counterscreen qHTS for antagonist of cAMP-regulated guanine nucleotide exchange factor 3 (EPAC1) (AID 1645888); conditions: Rap1B-BODIPY-GDP nucleotide exchange, fluorescence; series mostly up to 154 µM; activity change, negative = inhibition: at the top concentration;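 also: fluorescence loss as bound BODIPY-GDP is released from Rap1B; % of control where 0% means no effect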
Sequence (O95398 whole entry, looked up): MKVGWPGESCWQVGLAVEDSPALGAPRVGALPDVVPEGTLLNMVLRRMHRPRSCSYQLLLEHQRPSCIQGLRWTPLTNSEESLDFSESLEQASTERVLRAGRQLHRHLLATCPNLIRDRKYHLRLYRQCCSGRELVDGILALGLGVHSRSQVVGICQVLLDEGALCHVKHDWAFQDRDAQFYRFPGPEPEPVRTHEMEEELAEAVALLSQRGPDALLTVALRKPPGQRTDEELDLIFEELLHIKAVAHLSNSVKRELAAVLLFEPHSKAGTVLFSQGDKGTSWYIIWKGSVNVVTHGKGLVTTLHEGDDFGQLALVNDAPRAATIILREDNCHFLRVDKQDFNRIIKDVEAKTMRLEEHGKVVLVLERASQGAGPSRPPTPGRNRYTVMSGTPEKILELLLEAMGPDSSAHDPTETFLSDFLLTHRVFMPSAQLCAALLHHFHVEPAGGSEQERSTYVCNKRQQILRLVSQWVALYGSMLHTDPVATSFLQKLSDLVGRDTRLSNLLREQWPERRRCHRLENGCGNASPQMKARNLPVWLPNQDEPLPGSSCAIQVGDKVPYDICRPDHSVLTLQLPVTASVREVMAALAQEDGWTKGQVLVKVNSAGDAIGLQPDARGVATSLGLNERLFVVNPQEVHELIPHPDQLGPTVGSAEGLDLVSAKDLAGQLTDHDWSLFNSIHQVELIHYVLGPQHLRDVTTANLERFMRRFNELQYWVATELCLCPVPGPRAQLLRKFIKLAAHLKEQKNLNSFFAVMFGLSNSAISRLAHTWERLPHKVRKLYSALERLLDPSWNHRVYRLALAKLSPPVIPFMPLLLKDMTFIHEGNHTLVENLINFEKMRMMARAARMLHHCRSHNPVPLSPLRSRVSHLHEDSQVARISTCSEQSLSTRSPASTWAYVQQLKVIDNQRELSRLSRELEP
In short: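 Measured: fluorescence of BODIPY-GDP bound to Rap1B, which falls as exchange proceeds. Conditions include 50 uM competing GDP, 5 and 30 min reads, and a later cAMP challenge for antagonist detection.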

Compared with `O=C(O)/C(=C\c1ccc(-c2ccc(F)cc2)o1)c1ccccc1`, `O=C(NNc1c2ccccc2nc2ccccc12)c1ccccc1O` is lower in “activity change, negative = inhibition” value: 26.4% for the first, -8.07% for the second.

Going from `CCCCCCn1nc(C(=O)OCC(=O)c2c(N)n(C)c(=O)n(C)c2=O)c2ccccc2c1=O` to `O=C(COC(=O)c1ccc2c(c1)C(=O)N(Cc1ccncc1)C2=O)Nc1ccccc1[N+](=O)[O-]`, the “activity change, negative = inhibition” value falls from -12.8% to -13.3%.

Compared with `COc1ccc(C(=O)Nc2ccccc2-c2nnn(CC(N)=O)n2)cc1`, `CCN1CCc2c(sc(-n3cccc3)c2C(C)NC(=O)Nc2ccc(C(=O)OC)cc2)C1` (centres undefined) is lower in “activity change, negative = inhibition” value: 21.8% for the first, 12.4% for the second.

First: CCc1c(O)cc(=O)n(-c2ccccc2)c1-c1ccccc1
Second: CCCCC(CC)COC1(c2ccccc2)OC(=O)c2ccccc21 (centres undefined)
The “activity change, negative = inhibition” value of the first is higher: 6.22% for the first, -10.1% for the second.

Going from `Cc1ccc(C)c(Cn2nc(-c3cc(C)ccc3C)ccc2=O)c1` to `CCN(C(=O)c1noc2c1COc1ccc(C)cc1-2)c1cccc(C)c1`, the “activity change, negative = inhibition” value rises from -12.4% to 14.2%.

Compared with `Cc1cc2oc(=O)c(CC(=O)O)c(C)c2c2occ(-c3ccccc3)c12`, `CCOC(=O)C1=C(C)N=c2s/c(=C/c3cccc([N+](=O)[O-])c3O)c(=O)n2C1c1ccccc1` (centres undefined) is lower in “activity change, negative = inhibition” value: 24.3% for the first, -2.15% for the second.

Compared with `C=CCn1c(=NC(=O)c2sc3ccccc3c2Cl)sc2cc(S(N)(=O)=O)ccc21`, `Cc1cccc(C(=O)N=c2c(C#N)cc3c(=O)n4cccc(C)c4nc3n2Cc2ccco2)c1` is higher in “activity change, negative = inhibition” value: -4.53% for the first, 43.8% for the second.

First: Cc1nnc(-c2ccco2)c2cn(-c3cccc(Br)c3)nc12
Second: O=C(CSc1nc(-c2cccs2)nc2cc(=O)[nH]n12)Nc1cccc(C(F)(F)F)c1
The “activity change, negative = inhibition” value of the first is higher: 13.9% for the first, -5.59% for the second.

Going from `Oc1ccc(NCc2ccc(OCc3ccccc3Cl)cc2)cc1` to `O=C(Cc1ccc(Cl)cc1)N/N=C/c1ccc(O)c(O)c1`, the “activity change, negative = inhibition” value rises from -17.5% to -0.921%.

Going from `COc1ccc(/C=N\Nc2ccc([N+](=O)[O-])cc2)c(C(=O)O)c1OC` to `Cc1ccc(S(=O)(=O)Nc2ccc(S(=O)(=O)Nc3nccs3)cc2)cc1C`, the “activity change, negative = inhibition” value rises from -17.3% to 17.2%.

Going from `O=C(c1ccc(-c2nnc(Nc3cccc(Cl)c3)c3ccccc23)cc1)N1C[C@H]2C[C@H](C1)c1cccc(=O)n1C2` to `CCOc1ccc(S(=O)(=O)Nc2cc(NS(=O)(=O)c3ccc(OCC)cc3)cc(C(=O)O)c2)cc1`, the “activity change, negative = inhibition” value rises from -12.7% to 2.96%.

Going from `CC1=C(C(=O)OC(C)C)C(c2ccc(C)o2)C(C(=O)OC(C)C)=C(C)N1` to `C/C=C/c1cc(OC)c2c(c1)[C@H](C)[C@@H](c1ccc(O)c(OC)c1)O2`, the “activity change, negative = inhibition” value rises from -21.9% to -9.91%.

Going from `CCOC(=O)N(C)c1c(CC)nc2c(OCc3ccc(C(F)(F)F)cc3)cccn12` to `Cc1csc2c(=O)sc(NC(=O)c3cccs3)nc12`, the “activity change, negative = inhibition” value rises from -29.6% to 22%.

Compared with `O=C(Cn1ncc(Cl)c(Cl)c1=O)NC(=O)NC1CCCCC1`, `CC1CCC(NC(=O)Cn2c3c(c(-c4ccccc4Cl)cc2=O)CCC3)CC1` (centres undefined) is lower in activity change, negative = inhibition: -1.53% [at 30.8 µM] for the first, -11.4% [at 30.8 µM] for the second.

Compared with `COc1ccc(N=C2SC(C(=O)Nc3ccc(C(=O)O)cc3)CC(=O)N2Cc2cccs2)cc1` (centres undefined), `COc1cc(/C=N/NC(=O)c2ccccc2O)ccc1OCC(=O)Nc1ccccc1` is higher in activity change, negative = inhibition: -2.18% [at 30.8 µM] for the first, 0.781% [at 30.8 µM] for the second.

Going from `Cc1cc(C)c(C)c(S(=O)(=O)N2CCCCC2C(=O)O)c1C` (centres undefined) to `C[C@H](c1ccccc1)N1C[C@H](COCc2ccccc2)Oc2cc(N3CC[C@@H](O)C3)ccc2S1(=O)=O`, the activity change, negative = inhibition falls from 8.45% [at 30.8 µM] to -15.5% [at 30.8 µM].

Compared with `O=C(/C=C/c1ccco1)NC(=S)Nc1cccc(-c2nc3ccccc3o2)c1`, `CCOc1cc(/C=C/c2cc(C(=O)O)c3ccccc3n2)ccc1OC` is higher in activity change, negative = inhibition: -12.8% [at 30.8 µM] for the first, 8.54% [at 30.8 µM] for the second.

Compared with `N#CC(c1nc2ccccc2nc1OCCO)S(=O)(=O)c1ccccc1` (centres undefined), `O=C(C=Cc1ccccc1)c1c[nH]c2ccccc2c1=O` is lower in activity change, negative = inhibition: -25.3% [at 30.8 µM] for the first, -25.8% [at 30.8 µM] for the second.

First: Nc1ccc(SC(F)(F)F)cc1C(=O)c1ccccc1
Second: NS(=O)(=O)c1ccc(NC(=O)c2cccc(N3C(=O)c4ccccc4C3=O)c2)cc1
The activity change, negative = inhibition of the first is lower: -9.64% [at 30.8 µM] for the first, 2.18% [at 30.8 µM] for the second.

Going from `O=C(N/N=C/c1ccc(O)c([N+](=O)[O-])c1)C1CC1(c1ccccc1)c1ccccc1` (centres undefined) to `O=C(N[C@H](Cc1ccc(Cl)cc1)C(=O)O)OCC1c2ccccc2-c2ccccc21`, the activity change, negative = inhibition rises from -23.6% [at 30.8 µM] to -5.81% [at 30.8 µM].

Source: PubChem BioAssay (NCATS)
